From the supplement of paper PMC11417369 come the findings set out here.

± gives the standard deviation of the averaged measurements. Whole data set: some 25,000 sequences, median “ln(normalized median fluorescence intensity)” near 10, cut for the highest 2% near 12. The entries come from a sample that favours the highest values as a whole.

The test system of the assay is PfAP2-G AP2 domain (GST-tagged). As to the kind of experiment: gcPBM binding intensity (ln(normalized median fluorescence intensity)); higher = stronger DNA binding. In a few lines: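 Plasmodium falciparum DNA-binding domains carrying a GST tag were expressed in E. coli and applied for 1 h, at about 25 μg on average, to an Agilent 4 × 180k array. The array held primer-extended double-stranded 36-bp intergenic genomic probes together with negative controls, and binding took place in 1× PBS with 1% milk, 0.2 mg/ml BSA, 0.5% salmon testes DNA and 0.03% Triton X-100. An Alexa488 anti-GST antibody detected bound protein, and the array was scanned at 488 nm. Binding intensity is taken as the highest Masliner-normalised natural-log median intensity across replicate spots of either probe orientation.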
Consider “ATACACATAACATATATATATATATATATATATATC [CACACA_negctrl_site278]”, for which the “gcPBM binding intensity (ln)” value was determined as 9.73 ± 0.057.
On to “TTGTTATATTACAGTAGTACATTTAAAATCTACTAC [XGTACX_site2620]”, for which the “gcPBM binding intensity (ln)” value was 11.4 ± 0.93.
Turning to “CAAAGATAAAATGATGCACACAAAAGGGTGTAATAT [CACACA_site8499]”, the “gcPBM binding intensity (ln)” value stood at 10.25 ± 0.014.
To “AATCATTTATGGAAAGCATGCTAAATTAGAGTATAC [TGCATGCA_site172]” belongs 10.03 ± 0.064; to “ATATATATATATATATGTACACATATATTTCTTTTC [XGTACX_site3443]”, 11.4 ± 0.91.
Under “TATATATTATACACGTGTACACATTATAACAATATA [XGTACX_site7799]” stands 11.7 ± 0.77; under “TGTTATATTTGTGCGTGTACACATTTGAAAAAATAT [XGTACX_site3796]”, 11.8 ± 1.1.
Under “AATTTTTATTTGTACACACATACATATATATTATAT [CACACA_site993]” stands 11.4 ± 0.83; under “TATTTATTTATGTACGCACACAGTTGATATTAATTC [CACACA_site2754]”, 11.6 ± 0.96.
For the sequence “AATTTACACGTACGTGTACACACAAAAATATGTTTT [CACACA_site8242]”, the “gcPBM binding intensity (ln)” value turned out to be 11.8 ± 1.
Under “ATAATCCTTGGACACACACACACACTAGTAAATAAA [CACACA_site4423]” stands 10.9 ± 0.57.
Under “TAAATTAAGAATTTTACACACATTAAATAAAAAAAA [CACACA_site3638]” stands 9.805 ± 0.078.
Under “TACAAATTAATATGTACACACAAATATATATATATA [CACACA_site1977]” stands 11.4 ± 0.87; under “GAACCGTGCAAATGTTGTACACTTTAAAAATATTCT [XGTACX_site4488]”, 11.6 ± 0.84; under “AATTTACAAAAAAGAAAAAAAAAAAAAAAGATACTT [CACACA_negctrl_site1434]”, 9.65 ± 0.071.
Regarding “TTATTAAATATGTACACACGTACATTTTATAAATGA [CACACA_site2387]”, the “gcPBM binding intensity (ln)” value was determined as 11.7 ± 1.1.
To “AATTATATATTATCATGTACAAATATAGTAATACAA [XGTACX_site6845]” belongs 10.7 ± 0.4; to “AAAAAAAAAAAAAAAAGTACAAATAAAAAAAAAATA [XGTACX_site4814]”, 11.4 ± 0.85; to “ATAAATTGTTCTTTTTGTGTAAACAGAATATTAAAA [CACACA_negctrl_site1022]”, 10.1 ± 0.21.
Regarding “ATTATGATTTTATAGAACTGAACATTTACATTAAAT [GTGCAC_negctrl_site192]”, the “gcPBM binding intensity (ln)” value stood at 9.855 ± 0.064.
Under “TACACAAACAGACACACACACACACGCGCACAAAAA [CACACA_site7192]” stands 10.6 ± 0.38.
For the sequence “TTTGAAAAAAATTAATGTACATTTGAAATGACATAT [XGTACX_site3902]”, the “gcPBM binding intensity (ln)” value is 10.8 ± 0.52.
With “TAATTTATAAATATAATATTTATGTATATGATGTTT [CACACA_negctrl_site464]”, the “gcPBM binding intensity (ln)” value came out at 9.795 ± 0.078.
In the case of “AAAAAAAAAAAAAAAAGTACATATGCTCAAGAGATG [XGTACX_site3783]”, the “gcPBM binding intensity (ln)” value turned out to be 11.5 ± 0.82.
With “TATATATTTTGTGTCTGTACACATATTATTAATTCC [XGTACX_site7507]”, the “gcPBM binding intensity (ln)” value stood at 11.4 ± 1.
To “ACCAAATTATCAAATGGTACACATAAAATAATAAAA [XGTACX_site865]” belongs 11.3 ± 0.74; to TTGTGTACATATTAAGTGCATATATATATATATATA, 11.7 ± 1.2; to “ATGCGTTTAGCAAAAAGTACATATATATATAATATT [XGTACX_site1928]”, 11.2 ± 0.73.
Under “ATATATATAAATATATGTACTAATATATACATATAT [XGTACX_site2289]” stands 11 ± 0.69.
Under “TTAAGTAGTACATACACACACATATACAAAAAGAAA [CACACA_site3972]” stands 11.7 ± 1.2; under “TATAAATACATACGTACACACAAATATTAAAATATA [CACACA_site5129]”, 11.5 ± 0.87; under “TCTTATTATAAAAGGAGTACATCAATTAGATGTTCC [XGTACX_site8465]”, 11.6 ± 1.
Turning to “TTTTTTTTTTTTGAGTGTACTAAAATATTACCTTTT [XGTACX_site646]”, the “gcPBM binding intensity (ln)” value worked out at 11.2 ± 0.99.
As to “TTTATTTTTCATTGGGGTACACAAGTTTATTTTTGA [XGTACX_site4262]”, the “gcPBM binding intensity (ln)” value amounted to 11.7 ± 0.86.
For the sequence “TAATATAATAGAAGTGTACACACATATTTATGGGTG [CACACA_site9023]”, the “gcPBM binding intensity (ln)” value stood at 11.6 ± 0.93.
To “TGTTTACACTTTTTTTGTACACATAATTTTATTTGA [XGTACX_site3760]” belongs 11.3 ± 0.81.
To “TACCTAAATAAATGGACACACACATATATATATATA [CACACA_site8407]” belongs 10.8 ± 0.53; to “TACAGACATACATACACACATACATACAGACATACA [CACACA_site1941]”, 10.1 ± 0.3.
To “TTTGAGATGTGGTGTACACAAAATTAGGTACACATC [CACACA_site5773]” belongs 12 ± 0.85; to “ATTTATGAAAAGTAAAGTACACACAGGAAAAAAAAA [XGTACX_site3564]”, 11.4 ± 0.72; to “TATTCATAATTTTAATGTACAAAATGGTTTGTAATA [XGTACX_site8493]”, 10.6 ± 0.33.
Consider “AATGTGAAAACGTGTACACATTTTATTTAATTTATC [CACACA_site5966]”, for which the “gcPBM binding intensity (ln)” value amounted to 11.6 ± 0.98.
To “AAAAAAAAATTGTGTACACATAATTATATCATATGT [CACACA_site4500]” belongs 11.7 ± 0.89.
As to “TCTTTTTACACCTCTTACATAAAACAAAATAAGGGG [XGTACX_negctrl_site12]”, the “gcPBM binding intensity (ln)” value is 10.7 ± 0.38.
